The source of these data is the OligoGym collection.
Further: reference of the scale not given here.

The first experiment concerns the target AATK. Kind of experiment: pooled miR-30 sensor sort-seq; sequence = guide strand. As to conditions: shRNA.
For TTGCGTTCCAGGTCCTCGCAGA, the sensor-assay potency score (higher = more potent) is -0.188.

ATAGTCACCAATCTTCACCGTC displayed a sensor-assay potency score (higher = more potent) of 0.047. TTGTACTCAAAATTGAGGCCTC had a sensor-assay potency score (higher = more potent) of 0.126. TTCACCGTCAGGTCAGCCGTGA showed a sensor-assay potency score (higher = more potent) of -0.0686.

In turn, AACTGCATCACCTCGTACCAGC displayed a sensor-assay potency score (higher = more potent) of -1.29. Consider TCGGTAGGGATTCTTCTCGTTG, for which the sensor-assay potency score (higher = more potent) is -0.77. The same measure, in the same setting: to TTGCCTTCTGATCTCAGCGGAA belongs -0.981; to TAGTTCTCGGTGTCATAGCCAC, -0.895. In the case of TTGATGGCAGACACCTCGCCAC, the sensor-assay potency score (higher = more potent) is -0.828.

The next experiment concerns the target ABCA10. The experiment is described as above. The conditions noted are these: shRNA.
In turn, TTTATTTTAGCAAATACCCTGA returned a sensor-assay potency score (higher = more potent) of -0.0638.

In turn, TTGAACATCTTCATCTTCTTCT returned a sensor-assay potency score (higher = more potent) of 1.07. Sequence TTCTTCTTCGGGCTCTTCCGGA had a sensor-assay potency score (higher = more potent) of -0.863. In turn, TTATTTTTTCTCCACTTGCGAA had a sensor-assay potency score (higher = more potent) of -1.28.

For TTCTTTTATAACATTTCTGATT, the sensor-assay potency score (higher = more potent) is -1.16.

TTTATCATCAACATTTCCCAGC came in with a sensor-assay potency score (higher = more potent) of -0.195. TATTCTTTTATAACATTTCTGA displayed a sensor-assay potency score (higher = more potent) of 0.0597. TATCACTAAATATAACTCCCAC came in with a sensor-assay potency score (higher = more potent) of -0.516. The same measure, in the same setting: to TTAGACAGAAATACTTTCCTAT belongs 0.661; to TTATTAACGATTAACAGGCTGG, -0.301; to TTCATTTATTCTATTGTCCAGA, -0.279.
